# Reference: PubChem BioAssay (NCATS)
# “And” between values parts separate entries of the source, which are not always exact repeats. Equal values may be shown once. Inconclusive results are not listed. Where a call stands in place of a potency, no number is given. The source made the active and inactive calls. Unless noted, calls come from the whole dose curve; as a rule, active = well fitted curve in the direction sought with a large enough effect; inconclusive = small, poorly fitted or top-dose-only effect, or another doubt; inactive = no such curve, though single readings can be large; an effect the other way counts as inactive or inconclusive.
# Assays:
# [1] = target: Voltage-gated inwardly rectifying potassium channel KCNH2 (Homo sapiens) (UniProt Q12809); experiment: qHTS Assay for Small Molecule Inhibitors of the Human hERG Channel Activity (AID 588834);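 note: lower thallium flux fluorescence means stronger hERG block; nearly all actives have a fitted effect of over 50% in size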; note: potency is the fitted concentration of half-maximal effect
# Voltage-gated inwardly rectifying potassium channel KCNH2 (Homo sapiens), sequence (Q12809 whole entry, looked up): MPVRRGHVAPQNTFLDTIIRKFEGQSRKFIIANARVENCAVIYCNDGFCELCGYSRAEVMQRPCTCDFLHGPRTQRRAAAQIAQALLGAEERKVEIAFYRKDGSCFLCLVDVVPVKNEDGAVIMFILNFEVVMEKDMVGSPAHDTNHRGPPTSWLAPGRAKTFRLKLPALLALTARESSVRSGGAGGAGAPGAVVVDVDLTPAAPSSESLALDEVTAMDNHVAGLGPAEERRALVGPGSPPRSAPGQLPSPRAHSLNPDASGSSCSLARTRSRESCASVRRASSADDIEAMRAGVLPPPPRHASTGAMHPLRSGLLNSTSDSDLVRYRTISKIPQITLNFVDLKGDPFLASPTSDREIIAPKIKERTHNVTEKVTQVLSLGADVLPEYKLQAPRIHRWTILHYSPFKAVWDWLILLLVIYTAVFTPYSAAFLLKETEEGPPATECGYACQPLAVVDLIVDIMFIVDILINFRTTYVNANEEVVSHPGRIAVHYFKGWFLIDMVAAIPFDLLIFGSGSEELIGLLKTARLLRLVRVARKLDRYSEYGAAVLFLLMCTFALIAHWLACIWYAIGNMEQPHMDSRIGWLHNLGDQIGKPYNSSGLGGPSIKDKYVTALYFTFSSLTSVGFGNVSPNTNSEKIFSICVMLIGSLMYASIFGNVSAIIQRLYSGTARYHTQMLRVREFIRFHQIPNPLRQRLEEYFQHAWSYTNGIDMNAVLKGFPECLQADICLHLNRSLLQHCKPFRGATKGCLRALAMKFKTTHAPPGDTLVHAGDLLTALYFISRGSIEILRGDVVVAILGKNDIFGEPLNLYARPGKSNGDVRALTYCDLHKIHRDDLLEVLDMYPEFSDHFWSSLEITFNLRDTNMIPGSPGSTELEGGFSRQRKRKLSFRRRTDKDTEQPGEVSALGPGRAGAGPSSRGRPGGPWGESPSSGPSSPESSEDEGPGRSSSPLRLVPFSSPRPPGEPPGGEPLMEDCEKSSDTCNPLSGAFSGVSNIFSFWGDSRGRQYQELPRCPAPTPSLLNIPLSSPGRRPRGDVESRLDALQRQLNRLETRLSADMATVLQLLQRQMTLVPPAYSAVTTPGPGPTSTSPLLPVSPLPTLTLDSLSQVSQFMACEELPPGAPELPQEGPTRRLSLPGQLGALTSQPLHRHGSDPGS
# Procedure, shortened: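 U2OS cells transduced with hERG via BacMam (MOI ~100), plated 2000/well, loaded with FluxOR thallium dye, compound ~10 min, then stimulation buffer; fluorescence decrease read kinetically; AC50 from Hill fits.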
# [2] = target: Luciferin 4-monooxygenase (Photinus pyralis) (UniProt P08659); experiment: Biochemical firefly luciferase enzyme assay for NPC (AID 624030); note: nearly all actives have a fitted effect of over 70% in size; note: potency is the fitted concentration of half-maximal effect
# Luciferin 4-monooxygenase (Photinus pyralis), sequence (P08659 whole entry, looked up): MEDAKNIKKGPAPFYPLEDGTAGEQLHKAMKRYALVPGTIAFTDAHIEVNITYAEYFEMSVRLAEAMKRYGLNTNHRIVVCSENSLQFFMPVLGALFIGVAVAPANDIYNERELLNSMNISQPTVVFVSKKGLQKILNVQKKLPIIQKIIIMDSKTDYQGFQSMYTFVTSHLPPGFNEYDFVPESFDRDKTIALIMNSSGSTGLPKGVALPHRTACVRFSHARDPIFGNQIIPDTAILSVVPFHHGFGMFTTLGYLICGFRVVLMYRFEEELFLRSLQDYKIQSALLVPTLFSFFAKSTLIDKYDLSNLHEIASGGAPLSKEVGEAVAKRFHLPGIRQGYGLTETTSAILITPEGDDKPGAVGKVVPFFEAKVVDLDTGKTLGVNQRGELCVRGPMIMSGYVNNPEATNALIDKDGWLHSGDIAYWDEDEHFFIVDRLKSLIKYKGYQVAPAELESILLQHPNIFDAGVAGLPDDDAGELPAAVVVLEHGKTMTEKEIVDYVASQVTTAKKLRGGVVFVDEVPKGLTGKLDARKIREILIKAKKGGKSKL
# Procedure, shortened: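 Direct inhibition of firefly luciferase enzyme (10 nM final, 50 mM Tris Acetate) assessed by luminescence within 5 minutes. Percent activity scaled between DMSO and PTC124 positive control, with concentration-effect curves classified by fit quality and response.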
# [3] = S16 Schwann cell viability assay (CellTiter-Glo assay) (AID 624031); note: nearly all actives have a fitted effect of over 70% in size; note: potency is the fitted concentration of half-maximal effect
# Procedure, shortened: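 Cells were seeded at 500-750 per well in phenol red-free DMEM with 10% FBS and left overnight. Compounds or DMSO were pinned in, incubation ran 24 h at 37 °C/5% CO2, then CellTiter-Glo reagent was added and luminescence measured.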
# [4] = S16 Schwann cell PMP22 intronic element firefly luciferase assay (AID 624032); note: series mostly up to about 58 µM; nearly all actives have a fitted effect of over 30% in size
# Procedure, shortened: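 Luciferase reporter of PMP22 intronic-element expression in stably transfected S16 rat Schwann cells, read by ONE-Glo luminescence after 24 h compound exposure at 37 C. Activity scaled between DMSO (0%) and positive-control PTC124; concentration-effect curves quality-classified.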
# [5] = S16 Schwann cell PMP22 intronic element beta-lactamase assay (AID 624044; calls by dose curve; note: nearly all actives have a fitted effect of over 15% in size)
# Procedure, shortened: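 Rat S16 Schwann cells with beta-Lac driven by a PMP22 intronic element, compound-treated 24 h at 37 °C. LiveBLAzer FRET B/G read: 460 nm normalized to potassium clavulanate vs DMSO; 535 nm FRET as viability; concentration-effect curves classified.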
structure (smiles),measurement,setting,value
Oc1ccc2[nH]cc(CCCCN3CC=C(c4ccccc4)CC3)c2c1,Potency,[1],1.26 µM (active)
same,Potency,[2],inactive
same,Potency,[3],inactive
ClC1=C(Cl)C2(Cl)C(CBr)CC1(Cl)C2(Cl)Cl (centres undefined),Potency,[1],22.4 µM (active)
same,Potency,[2],inactive
same,Potency,[3],inactive
COC(=O)C1=CCCN(C)C1,Potency,[1],inactive
same,Potency,[2],inactive
same,Potency,[3],inactive
CCC1(CC)C(=O)NC(=O)NC1=O,Potency,[1],inactive
same,Potency,[2],inactive
same,Potency,[3],inactive
same,Potency,[4],inactive
same,Potency,[5],inactive
CCS(=O)(=O)C(C)(C)S(=O)(=O)CC,Potency,[1],inactive
same,Potency,[2],inactive
same,Potency,[3],inactive
CCOC(=O)c1cncn1C(C)c1ccccc1 (centres undefined),Potency,[1],inactive
CCN(Cc1ccc(Cl)nc1)/C(=C/[N+](=O)[O-])NC,Potency,[1],inactive
same,Potency,[2],inactive
same,Potency,[3],inactive
O=C1NCN(c2ccccc2)C12CCN(CCCOc1ccc(F)cc1)CC2,Potency,[1],0.355 µM (active)
same,Potency,[2],inactive
same,Potency,[3],inactive
COc1ccc(C(=O)N2CCCC2=O)cc1,Potency,[1],inactive
same,Potency,[2],inactive
same,Potency,[3],inactive
same,Potency,[4],inactive
NCc1cccnc1,Potency,[1],inactive
same,Potency,[2],inactive
same,Potency,[3],inactive
CCOC(=O)NC(O)C(Cl)(Cl)Cl (centres undefined),Potency,[1],inactive
same,Potency,[2],inactive
same,Potency,[3],inactive
O=C(CCCN1CCC(n2c(=O)[nH]c3ccccc32)CC1)c1ccc(F)cc1,Potency,[1],0.355 µM (active)
same,Potency,[2],inactive
same,Potency,[3],inactive
same,Potency,[4],inactive
NC(=O)CN1CCCC1=O,Potency,[1],inactive
same,Potency,[2],inactive
same,Potency,[3],inactive
same,Potency,[4],inactive
CCCC[N+]1(C)[C@@H]2CC(OC(=O)[C@H](CO)c3ccccc3)C[C@H]1[C@@H]1O[C@@H]12 (some centres undefined),Potency,[1],inactive
CCCC(C)C1(CC)C(=O)N=C(S)NC1=O (centres undefined),Potency,[1],inactive
CCN(CC)CCOC(=O)C(C)(c1ccccc1)c1ccccc1,Potency,[1],3.55 µM (active)
same,Potency,[2],inactive
same,Potency,[3],inactive
same,Potency,[5],inactive
c1cc2c(c(N3CCNCC3)c1)OCCO2,Potency,[1],inactive
same,Potency,[2],inactive
same,Potency,[3],inactive
same,Potency,[4],inactive
CN1C(=O)CN=C(c2ccccc2)c2cc([N+](=O)[O-])ccc21,Potency,[1],inactive
same,Potency,[2],inactive
same,Potency,[3],inactive
same,Potency,[4],inactive
same,Potency,[5],inactive
CC(C)(O)C(Cl)(Cl)Cl,Potency,[1],inactive
same,Potency,[2],inactive
same,Potency,[3],inactive
Cc1ncc2n1-c1ccc(Cl)cc1C(c1ccccc1F)=NC2,Potency,[1],inactive
same,Potency,[2],inactive
same,Potency,[3],inactive
CC(N)C(=O)OC(C)(C)Cc1ccc(Cl)cc1 (centres undefined),Potency,[1],inactive
OC(O)C(Cl)(Cl)Cl,Potency,[1],inactive
same,Potency,[2],inactive
same,Potency,[3],inactive
CC(C)=C[C@@H]1[C@@H](C(=O)OCc2coc(Cc3ccccc3)c2)C1(C)C,Potency,[1],inactive
c1ccc2nc(N3CCNCC3)ccc2c1,Potency,[1],inactive
same,Potency,[2],inactive
same,Potency,[3],inactive
same,Potency,[4],inactive
CC(C)C(Br)C(=O)NC(N)=O (centres undefined),Potency,[1],inactive
same,Potency,[2],inactive
same,Potency,[3],inactive
C#C[C@]1(O)C=C[C@H]2[C@@H]3CCC4=CC(=O)CC[C@@H]4[C@H]3CC[C@@]21CC,Potency,[1],inactive
C[N+](C)(C)CCOC(=O)C(O)(c1ccccc1)c1ccccc1,Potency,[1],inactive
same,Potency,[2],inactive
same,Potency,[3],inactive
same,Potency,[4],inactive
C[C@]12C=CC(=O)C=C1CC[C@@H]1[C@@H]2CC[C@@]2(C)[C@H]1CC[C@]2(C)O,Potency,[1],inactive
same,Potency,[2],inactive
same,Potency,[3],inactive
same,Potency,[5],inactive
CCN(CC)C(C)C(=O)c1ccccc1 (centres undefined),Potency,[1],inactive
same,Potency,[2],inactive
same,Potency,[3],inactive
same,Potency,[4],inactive
C[N+]1(CCC(C(N)=O)(c2ccccc2)c2ccccc2)CCCCC1,Potency,[1],inactive
same,Potency,[2],inactive
same,Potency,[3],inactive
CNC(=O)NC(O)C(Cl)(Cl)Cl (centres undefined),Potency,[1],inactive
same,Potency,[2],inactive
same,Potency,[3],inactive
CC(C)[N+](C)(CCC(C(N)=O)(c1ccccc1)c1ccccc1)C(C)C,Potency,[1],inactive
same,Potency,[2],inactive
same,Potency,[3],inactive
same,Potency,[4],inactive
same,Potency,[5],inactive
C[C@@H]1CC[C@H]2[C@@H](C)C(=O)O[C@@H]3O[C@@]4(C)CC[C@@H]1[C@]32OO4,Potency,[1],inactive
CC[C@H]1C[C@H]2[C@@H]3CCC4=CC(=O)CC[C@@H]4[C@H]3CC[C@]2(C)[C@H]1O,Potency,[2],inactive
CN1C[C@@H](NS(=O)(=O)N(C)C)C[C@@H]2c3cccc4c3c(cn4C)C[C@H]21,Potency,[1],inactive
same,Potency,[2],inactive
same,Potency,[4],inactive
CN1C(=O)CN=C(c2ccccc2)c2cc(Cl)ccc21,Potency,[2],inactive
CC[C@]1(O)CC[C@H]2[C@@H]3CCC4=CCCC[C@@H]4[C@H]3CC[C@@]21C,Potency,[1],inactive
same,Potency,[2],inactive
same,Potency,[5],inactive
CC(=O)OC1(c2ccccc2)CCN(CCc2ccccc2)CC1,Potency,[2],inactive
CN(C)CCc1c[nH]c2ccccc12,Potency,[2],inactive
COc1ccc(CN2CCNCC2)c(OC)c1OC,Potency,[1],inactive
same,Potency,[2],inactive
same,Potency,[3],inactive
same,Potency,[5],inactive
CCC(=O)OC1(c2ccccc2)CCN(C)CC1,Potency,[2],inactive
CN1CCc2cc(Cl)c(O)cc2[C@H]2c3ccccc3CC[C@@H]21,Potency,[2],inactive
COc1ccc(OC)c(CC(C)N)c1 (centres undefined),Potency,[2],inactive
CCN(CC)Cc1nccn1-c1ccc([N+](=O)[O-])cc1C(=O)c1ccccc1Cl,Potency,[2],inactive
CCCCCCCCCCCC[N+](C)(C)CCOc1ccccc1,Potency,[1],2.82 µM (active) and 5.01 µM (active)
same,Potency,[2],inactive
same,Potency,[3],32200 nM (active)
same,Potency,[5],inactive
COc1ccc2[nH]cc(CCN(C(C)C)C(C)C)c2c1,Potency,[2],inactive
C[N+](C)(C)CCCCCCCCCC[N+](C)(C)C,Potency,[2],inactive
CCOC(=O)c1ncn2c1CN(C)C(=O)c1c(I)cccc1-2,Potency,[2],inactive
NC(=O)OCCCc1ccccc1,Potency,[1],inactive
same,Potency,[2],inactive
same,Potency,[3],inactive
same,Potency,[5],inactive
CN(C)CCc1c[nH]c2ccc(O)cc12,Potency,[2],inactive
CCCCC1C(=O)NC(=O)N(C2CCCCC2)C1=O (centres undefined),Potency,[2],inactive
CNC(C)Cc1ccccc1OC (centres undefined),Potency,[2],inactive
COc1ccc2c(C(=O)c3ccc(Cl)cc3)c(C)n(CC(=O)O)c2c1,Potency,[2],inactive
c1ccc(CCNc2nc(-c3ccccc3)cs2)cc1,Potency,[2],1610 nM (active)
CC(C)NCC(O)c1ccc(N)c(C#N)c1 (centres undefined),Potency,[1],inactive
same,Potency,[2],inactive
same,Potency,[3],inactive
same,Potency,[5],inactive
Cc1nc2ccccc2c(=O)n1-c1ccccc1Cl,Potency,[2],inactive
CNC(C)Cc1ccc2c(c1)OCO2 (centres undefined),Potency,[2],inactive
C#C[C@]1(O)CC[C@H]2[C@@H]3CCC4=CC(=O)CCC4=C3C=C[C@@]21CC,Potency,[1],inactive
same,Potency,[2],inactive
same,Potency,[5],inactive
NC1(c2ccccc2)CCCCC1,Potency,[2],inactive
C[C@]12CC[C@H]3[C@@H](CC=C4C[C@@H](O)CC[C@@]43C)[C@@H]1CC[C@@H]2O,Potency,[1],inactive
same,Potency,[2],inactive
same,Potency,[4],inactive
CC(C)(C)OC(=O)c1ncn2c1[C@@H]1CCCN1C(=O)c1c(Br)cccc1-2,Potency,[1],inactive
same,Potency,[2],inactive
same,Potency,[3],inactive
same,Potency,[5],inactive
C[C@H]1CNCCc2ccc(Cl)cc21,Potency,[2],inactive
CCCN(CCC)CCc1c[nH]c2ccccc12,Potency,[2],inactive
COP(=S)(OC)Oc1ccc(S(N)(=O)=O)cc1,Potency,[2],inactive
O=C(O)c1nn(Cc2ccc(Cl)cc2Cl)c2ccccc12,Potency,[1],inactive
same,Potency,[2],inactive
same,Potency,[3],inactive
same,Potency,[5],inactive
Nc1ccc(N)cc1,Potency,[1],inactive
same,Potency,[5],inactive
O=C(O)Cc1ccccc1,Potency,[2],inactive
CCOC(=O)NC(C)(C)Cc1ccc(Cl)cc1,Potency,[2],inactive
